Assay outcomes from PubChem BioAssay.
Many of the other results were omitted from the sample, so hits are more common in it than they were.
Pf apPOL inh: Pf-apPOL inhibitors, biochemical, fluorescence; Plasmodium falciparum apicoplast DNA polymerase (apPOL); Recombinant Pf-apPOL, molecular beacon fluorescence, 1.5 h; inhibition, % at 10 µM; 0.25% of 210,000 active
mHTT CaM bind: mutant huntingtin-calmodulin interaction inhibitors – biochemical, AlphaScreen, primary screen. P42858. AlphaScreen His-mHTT/GST-CaM binding, luminescence. inhibition, % at 15 µM. 3.6% of 190,000 active. AID 1671202, 2021
Target sequence (P42858 whole entry, looked up, change not shown): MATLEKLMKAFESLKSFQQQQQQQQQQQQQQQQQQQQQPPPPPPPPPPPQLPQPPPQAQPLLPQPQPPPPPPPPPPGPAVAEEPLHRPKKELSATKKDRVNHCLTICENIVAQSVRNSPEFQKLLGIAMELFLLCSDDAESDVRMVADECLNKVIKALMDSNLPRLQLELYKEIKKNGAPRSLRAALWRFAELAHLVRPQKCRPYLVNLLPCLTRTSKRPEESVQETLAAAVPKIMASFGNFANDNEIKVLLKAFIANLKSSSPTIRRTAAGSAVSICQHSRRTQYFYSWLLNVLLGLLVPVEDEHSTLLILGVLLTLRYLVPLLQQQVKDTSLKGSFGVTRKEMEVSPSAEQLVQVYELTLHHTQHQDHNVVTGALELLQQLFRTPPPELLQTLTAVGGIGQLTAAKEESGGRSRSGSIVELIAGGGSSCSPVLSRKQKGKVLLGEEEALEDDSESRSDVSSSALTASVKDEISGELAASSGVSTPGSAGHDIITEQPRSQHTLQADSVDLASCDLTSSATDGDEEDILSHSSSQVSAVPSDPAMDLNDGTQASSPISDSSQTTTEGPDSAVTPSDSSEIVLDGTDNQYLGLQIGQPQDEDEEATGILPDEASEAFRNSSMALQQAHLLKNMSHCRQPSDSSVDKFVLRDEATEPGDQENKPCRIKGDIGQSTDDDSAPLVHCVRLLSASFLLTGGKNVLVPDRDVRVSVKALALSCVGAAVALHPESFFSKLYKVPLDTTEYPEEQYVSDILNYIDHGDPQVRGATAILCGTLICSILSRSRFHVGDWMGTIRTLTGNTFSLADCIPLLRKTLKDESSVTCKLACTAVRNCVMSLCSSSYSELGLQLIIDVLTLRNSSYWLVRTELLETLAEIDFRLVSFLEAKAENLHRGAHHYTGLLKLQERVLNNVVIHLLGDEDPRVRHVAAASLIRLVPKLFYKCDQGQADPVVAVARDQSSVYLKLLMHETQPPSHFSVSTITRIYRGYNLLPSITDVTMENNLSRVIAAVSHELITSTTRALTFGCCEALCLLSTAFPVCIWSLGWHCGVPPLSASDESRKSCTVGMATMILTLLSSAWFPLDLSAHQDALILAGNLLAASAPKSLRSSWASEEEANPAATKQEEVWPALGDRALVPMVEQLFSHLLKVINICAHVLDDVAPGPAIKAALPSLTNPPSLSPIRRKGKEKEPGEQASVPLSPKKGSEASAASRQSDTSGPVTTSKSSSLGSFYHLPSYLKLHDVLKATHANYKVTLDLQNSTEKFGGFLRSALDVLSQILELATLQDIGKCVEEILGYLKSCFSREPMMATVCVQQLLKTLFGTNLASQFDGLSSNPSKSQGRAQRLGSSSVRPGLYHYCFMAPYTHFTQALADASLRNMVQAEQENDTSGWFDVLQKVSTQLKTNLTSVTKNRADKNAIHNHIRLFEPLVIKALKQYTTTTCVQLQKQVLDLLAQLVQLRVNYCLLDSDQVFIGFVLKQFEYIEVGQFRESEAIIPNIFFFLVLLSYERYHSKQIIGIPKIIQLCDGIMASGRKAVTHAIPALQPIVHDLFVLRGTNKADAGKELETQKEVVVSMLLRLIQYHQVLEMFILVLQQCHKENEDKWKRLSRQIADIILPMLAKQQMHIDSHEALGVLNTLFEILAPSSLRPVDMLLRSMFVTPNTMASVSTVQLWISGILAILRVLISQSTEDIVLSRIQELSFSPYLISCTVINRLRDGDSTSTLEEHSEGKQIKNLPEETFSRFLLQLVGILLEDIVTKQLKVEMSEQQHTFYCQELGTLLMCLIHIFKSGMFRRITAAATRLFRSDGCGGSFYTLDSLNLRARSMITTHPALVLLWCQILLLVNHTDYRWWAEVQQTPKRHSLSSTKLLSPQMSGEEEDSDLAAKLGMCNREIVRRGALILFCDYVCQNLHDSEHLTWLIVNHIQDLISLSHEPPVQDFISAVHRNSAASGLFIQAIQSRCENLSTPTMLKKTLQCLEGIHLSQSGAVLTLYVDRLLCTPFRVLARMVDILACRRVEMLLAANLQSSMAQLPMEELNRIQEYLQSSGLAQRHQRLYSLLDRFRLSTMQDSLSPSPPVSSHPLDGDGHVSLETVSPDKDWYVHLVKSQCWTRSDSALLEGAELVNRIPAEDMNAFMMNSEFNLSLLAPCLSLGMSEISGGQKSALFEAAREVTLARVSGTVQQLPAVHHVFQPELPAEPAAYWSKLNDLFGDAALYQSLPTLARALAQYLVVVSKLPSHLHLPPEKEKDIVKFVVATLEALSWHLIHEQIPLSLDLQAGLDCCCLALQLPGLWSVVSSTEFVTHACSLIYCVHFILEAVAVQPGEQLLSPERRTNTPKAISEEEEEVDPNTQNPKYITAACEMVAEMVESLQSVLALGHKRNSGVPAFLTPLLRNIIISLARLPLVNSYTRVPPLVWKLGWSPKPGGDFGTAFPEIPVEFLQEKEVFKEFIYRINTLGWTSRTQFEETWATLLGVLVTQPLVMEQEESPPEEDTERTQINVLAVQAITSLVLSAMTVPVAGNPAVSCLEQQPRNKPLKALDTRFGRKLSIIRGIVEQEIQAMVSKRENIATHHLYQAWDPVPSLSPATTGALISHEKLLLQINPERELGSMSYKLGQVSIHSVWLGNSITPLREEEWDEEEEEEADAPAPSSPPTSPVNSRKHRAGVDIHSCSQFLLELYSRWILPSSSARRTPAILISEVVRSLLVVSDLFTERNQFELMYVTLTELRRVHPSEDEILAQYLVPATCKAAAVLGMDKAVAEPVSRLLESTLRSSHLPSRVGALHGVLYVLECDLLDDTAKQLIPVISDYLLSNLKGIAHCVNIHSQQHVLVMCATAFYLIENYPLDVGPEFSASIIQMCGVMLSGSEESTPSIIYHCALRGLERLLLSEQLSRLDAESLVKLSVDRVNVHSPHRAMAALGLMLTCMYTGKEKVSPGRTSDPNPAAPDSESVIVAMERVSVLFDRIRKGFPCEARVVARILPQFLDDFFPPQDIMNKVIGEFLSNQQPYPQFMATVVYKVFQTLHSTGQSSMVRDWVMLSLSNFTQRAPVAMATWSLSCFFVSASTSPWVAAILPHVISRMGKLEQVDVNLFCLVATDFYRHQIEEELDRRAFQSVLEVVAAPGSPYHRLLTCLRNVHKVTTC
Hits are given with their value; – = inactive; · = not tested or not shown; ! = not confirmed by another sample. Cut-off read from the data, not from the text of the source: active = inhibition above about 50%; inactive = the rest.

SMILES	Pf apPOL inh	mHTT CaM bind
Cc1ccc(-n2nc3cc(N)c(Cl)cc3n2)cc1	–	59
Cc1ccc(NC(=O)c2cccc(S(=O)(=O)Nc3cccc(C(=O)O)c3)c2)cc1	–	–
O=c1cc(O)nc(SCc2c(F)c(F)c(F)c(F)c2F)[nH]1	–	–
Cc1ccc(-c2csc(=Nc3ccccc3)n2CCO)cc1	–	52
CCOC(=O)C(C(=O)C(F)(F)F)C(NC(N)=S)c1ccco1 (centres undefined)	–	·
O=c1c(Cl)c(NC2CCCCC2)cnn1-c1ccccc1	–	–
CCCCN(C)S(=O)(=O)c1ccc(C(=O)Nc2nnc(-c3ccccc3OC)o2)cc1	–	–
Cc1ccc(Nc2nc(-c3c(C)nc4ncccn34)cs2)cc1	–	80
Cc1cccc2sc(NC(=O)CCS(=O)(=O)c3ccc(Br)s3)nc12	–	–
Cc1cc(C)nc(Nc2nc(CC(=O)NCc3ccccn3)cs2)n1	–	–
Cc1cc(C)nc(NC(=NS(=O)(=O)Cc2ccccc2)Nc2cccc(Cl)c2C)n1	–	–
CC(CCC(=O)O)C1CCC2C3CCC4CC(=O)CCC4(C)C3CC(=O)C12C (centres undefined)	–	–
NC(=O)c1ccc(Oc2cccc(Oc3ccc(C(N)=O)cc3)c2)cc1	–	–
CCc1ccc(CN2CCC(C(=O)NCc3ccco3)CC2)cc1	–	–
CC(Oc1ccc(Cl)cc1Cl)c1nc(-c2nonc2N)no1 (centres undefined)	–	–
CNc1cc(Nc2ccccc2)c2c3c(onc13)-c1ccccc1C2=O	–	98.0
O=C(Nc1nnc(C2CC(=O)N(c3ccc(F)cc3)C2)o1)c1cccc(F)c1 (centres undefined)	–	–
Cc1ccc(C(c2ccc(C)o2)c2cccc([N+](=O)[O-])c2O)o1	–	79
c1ccc2[nH]c(CCn3c4c(c5ccccc53)CCCC4)nc2c1	·	66
N#CC1=C(N)Oc2n[nH]c(-c3ccccn3)c2C1c1cccnc1 (centres undefined)	–	–
CC1CC(Nc2ccccc2)c2ccccc2N1 (centres undefined)	–	–
CCc1ccc(C(=O)N2CC3CN(S(=O)(=O)c4cccc(C)c4)CC(C2)O3)cc1	–	65
c1ccc(-n2ncc3c2-c2[nH]c4ccccc4c2CC3)cc1	–	93
OCn1c2c(c3ccccc31)CCCC2	–	–
COc1cccc(Nc2nc(-c3ccc(F)cc3)cs2)c1	–	59
SMILES	Pf apPOL inh	mHTT CaM bind
Cc1cc(C(=O)N(CCN(C)C)c2nc3c(Cl)cccc3s2)no1	–	–
COc1cc([N+](=O)[O-])ccc1NC(=O)c1cc2ccccc2oc1=O	–	–
N#Cc1cccc(NC(=O)c2ccncc2)c1	–	·
Cc1ccc(C(=O)N2CC(=O)Nc3ccc(Br)cc3C2c2ccccc2)cc1C (centres undefined)	–	98.0
CC(C)(C)C(=O)Nc1c(-c2ccc(C(F)(F)F)cc2)nc2ccccn12	–	–
CC(C)(C)C(=O)NC(Nc1cccc2cccnc12)C(Cl)(Cl)Cl (centres undefined)	–	–
COc1ccc(C2=NC3(CCCCC3)N(CC(=O)Nc3ccc(Cl)cc3)C2=O)cc1	–	–
COc1ccc(-c2csc(Nc3cccc(O)c3)n2)cc1	–	89
O=C(NC1CCCCCC1)C1CCCN(C(=O)c2cccc(C(F)(F)F)c2)C1 (centres undefined)	–	–
O=C(Cc1csc(NC(=O)c2ccc[nH]c2=O)n1)NCc1cccs1	–	64
O=C1S/C(=C\c2ccc(O)cc2)C(=O)N1c1ccccc1	–	–
CC(=O)Nc1ccc(S(=O)(=O)Nc2ccc(S(=O)(=O)Nc3ccccc3)cc2)cc1	–	–
CC(C)CC(=O)NCCC1CCN(C(=O)NC2CCCCC2)CC1	–	–
COCC(=O)N1CCN(c2nc(CN3CCC(C)CC3)cs2)CC1	–	–
O=S(=O)(c1cc(Cl)sc1Cl)N1CCCN(CCc2ccccc2)CC1	–	·
COc1ccc(CN2CCc3nc(Nc4cccc(OC)c4)ncc3C2)cc1	–	–
Cc1ccccc1OCC1CNC(=O)O1 (centres undefined)	–	–
Cc1cccc(CN(CC(=O)Nc2ccc(C(N)=O)cc2)S(=O)(=O)c2ccc(Cl)cc2)c1	–	–
Cc1cccc(S(=O)(=O)N2CC3CN(C(=O)c4cccnc4)CC(C2)O3)c1	–	–
O=C(NC(c1ccc([N+](=O)[O-])cc1)c1cc(Cl)c2cccnc2c1O)c1cccnc1 (centres undefined)	–	53
O=C(c1cc(-c2cccs2)[nH]n1)N1CCc2c(nc(-c3ccccc3)[nH]c2=O)C1	–	–
COc1ccc(NC(=O)CSc2nc3[nH]ncc3c(=O)n2-c2ccc(Cl)cc2)c(OC)c1	–	–
Clc1ccc(-c2cc3n(c2)CCn2cccc2-3)cc1Cl	–	100
Cc1cc(C)nc(SC2=CS(=O)(=O)c3ccccc32)n1	–	–
COc1cccc2c1NC(c1cccc(Br)c1)C1CC=CC21 (centres undefined)	–	53
SMILES	Pf apPOL inh	mHTT CaM bind
CN(C)CCCNC(=O)C1CCN(c2nc3ccc(-c4ccsc4)nc3s2)CC1	–	–
O=C(O)c1cccc2c1NC(c1ccc(F)cc1)C1CC=CC21 (centres undefined)	–	96!
CC(=O)N1CCc2sc(C(=O)N3CCN(c4cccc(Cl)c4)CC3)cc2C1	–	78
COc1cc([N+](=O)[O-])ccc1O	·	–
COc1cc([N+](=O)[O-])cc2c1NC(c1ccccc1Cl)C1CC=CC21 (centres undefined)	–	–
COC(=O)c1cc2ccccc2oc1=O	–	–
O=C1C=CC(=NOC(=O)c2ccccc2Br)C=C1	–	89
Cn1nnnc1SCc1csc(/C=C(\C#N)C(N)=S)c1	·	–
COc1cccc(-c2noc(C3CCCN3C(=O)Nc3ccc(Cl)cc3)n2)c1 (centres undefined)	–	–
COc1cc(C(=O)N2CCC(CC(=O)N3CCCCC3)CC2)cc(OC)c1OC	–	–
COc1ccc(O)c(C(=O)C=Cc2ccc3c(c2)OCCCO3)c1	–	80
N#C/C(=C\c1cccs1)c1nc(-c2ccc(Cl)cc2)cs1	–	–
O=C1C(Nc2cccc(C(F)(F)F)c2)=C(n2nnc3ccccc32)C(=O)c2ccccc21	–	–
Clc1ccc(-c2cnc3n2CCC3)cc1Cl	–	89
CS(=O)(=O)N(CC(=O)Nc1ccccc1C(N)=O)c1cccc(Br)c1	–	–
O=C(Nc1ccccc1Cl)c1cnc(-c2ccccc2)nc1-c1ccncc1	–	–
CCc1noc(C2(NC(=O)c3ccoc3)CCCCC2)n1	–	–
O=S(=O)(NC1CCCCC1)c1ccc2[nH]c3c(c2c1)CCCCC3	–	95
COc1ccc(CNC(=O)C2CC(=O)N(CCc3c[nH]c4ccc(Cl)cc34)C2)cc1 (centres undefined)	–	74
